Sensor-assay potency score (higher = more potent) data for 40 sequences are collected here from the OligoGym collection.
Note: reference of the scale not given here.

The target of one assay is ZFP62. Nature of the assay: pooled miR-30 sensor sort-seq; sequence = guide strand. The settings on record: shRNA.
The sequence TATGTAATTTCTTAACAGCATT returned a sensor-assay potency score (higher = more potent) of -1.56. The sequence TAATTTCTTAACAGCATTGGTT showed a sensor-assay potency score (higher = more potent) of -0.651. With TTTATGTTGAACAAGGCGGGAA, the sensor-assay potency score (higher = more potent) amounted to 0.133.

Regarding TTTTATGTTGAACAAGGCGGGA, the sensor-assay potency score (higher = more potent) is -0.995.

As for TTATATTTGAAGGATTTCCCAC, the sensor-assay potency score (higher = more potent) was -0.915. ATACATAAGGTCTCTCTCCGGT yielded a sensor-assay potency score (higher = more potent) of 0.0569. On the same count and under the same terms, with TTTTCTGCTGTAGACTAGGGTA the figure was -0.796; with TAGAGCGTGAGATATAGGCTTT, -0.26; with TTTCTCTCTAGTGTGGACCCTT, -0.0465.

The target in a further assay is ZFR2. The description is as above. The conditions noted are these: shRNA.
Sequence TCATCCTCGGTCACCATCTGGA returned a sensor-assay potency score (higher = more potent) of -0.791. Still for that read-out and setting: with TAGCTTGGTGCCGTGTAGGCGG the figure was -0.795; with TTAAGGTCGTTGAAACTGCACT, -0.864. On the same count and under the same terms, with TGCAGCTTGAAGACCTTCTGGT the figure was 0.0557; with TATGGTGACCTGCATCCTGGGC, -0.904. The same measure, in the same setting: with TCCGTAGCTGTAACTGTCCTGG the figure was -0.711. In turn, TTTCTTCCGGTACTGCAGCCGG registered a sensor-assay potency score (higher = more potent) of -0.948. Still for that read-out and setting: with TCTGTCTGGTCTCTCTCGCAGG the figure was -0.775; with TTCGTCGCTGAACACCTCCTCC, -0.823; with TAGTGAAGCTGGAGCTGCCTGG, -0.835.

TGTCGCAGTAGTGAAGCTGGAG had a sensor-assay potency score (higher = more potent) of -0.148. Still for that read-out and setting: with TTGGGTCTCGGCAGCTTGCTGG the figure was -0.733.

A further assay has as its target ZFR. Described as above. The settings on record: shRNA.
Regarding TTTTTCATTACATCACTGCTAG, the sensor-assay potency score (higher = more potent) worked out at 0.0706. Sequence TTGTGTAGGAGACATAAGCAGG yielded a sensor-assay potency score (higher = more potent) of -0.979. The sequence TATAACCATAGTCAGTTGCTGT yielded a sensor-assay potency score (higher = more potent) of -0.854. The same measure, in the same setting: with TATAACAGCAAGCTGTTTGGGT the figure was 0.358; with TTATATTGAAGTCTGTGTCTTC, 0.707; with TAGTTTTGTGTAGTAGCTGGGG, 0.0406. As to TCTTCTTCTCGTCTTCGCCAGT, the sensor-assay potency score (higher = more potent) was -1.15. As to TTGACATTTCTATCTCCTCGGA, the sensor-assay potency score (higher = more potent) is -0.27. TTGTGTGTAACTTAACCACTTT: the sensor-assay potency score (higher = more potent) is -0.519. The sequence TTACATATGAGTATGAATCCTG came in with a sensor-assay potency score (higher = more potent) of 0.475. The same measure, in the same setting: with TAGAACTTTGTGTATCTGGCGG the figure was -0.255; with TTTCTCTACTAGTAACTCCATA, -1.22.

The next assay deals with ZHX1. Described as above. The conditions noted are these: shRNA.
TAAATTAGTATGAACTTTCAGT returned a sensor-assay potency score (higher = more potent) of -0.00447. On the same count and under the same terms, with TAGACATACAGTATTAAACTGG the figure was -0.456.

Regarding TTATGATGAACTGCAATCCGTT, the sensor-assay potency score (higher = more potent) was -0.993.

In turn, TTAAACTGAACATTTCTTCTAC showed a sensor-assay potency score (higher = more potent) of 0.706. In turn, TTGCTCATTAAGAAACTTGTGC registered a sensor-assay potency score (higher = more potent) of -0.28. Sequence TAAGTATACATTTACTACGTGA came in with a sensor-assay potency score (higher = more potent) of -0.517.

As to TTTACTGATAGATATTCCCGAA, the sensor-assay potency score (higher = more potent) is -0.468.
